CASP6 VEID inh – caspase-6 (human) enzyme inhibition; P55212; purified caspase-6, Z-VEID-R110 cleavage fluorescence; inhibition, % at 12.5 µM; 350,000 tested, 0.53% active; AID 686996;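 active = mean inhibition across replicates at least about 35%, with every replicate also reaching that limit, limit read from the data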
MBD2 inh – blocks human MBD2 binding to methylated DNA | Q9UBB5 | TR-FRET, MBD2 binding to methylated oligonucleotide | inhibition, % at 4.4 µM | 370,000 tested, 0.31% active | AID 686964; in the data active = inhibition above about 13%
LEDGF integ inh – blocks HIV-1 LEDGF/p75-dependent DNA integration | TR-FRET IN-LEDGF/p75 DNA integration, Eu/Cy5 | inhibition, % at 3.7 µM | 370,000 tested, 0.64% active;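 active = inhibition above the screen-wide mean plus 3 SD, cut at about 13% in these data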;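 also: signal is the Cy5 over europium emission ratio at 671 and 618 nm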
UHRF1 binding – human UHRF1 methylated DNA binding inhibitors. Q96T88. UHRF1 binding to methylated oligo, TR-FRET. inhibition, % at 4.4 µM. 370,000 tested, 0.75% active. AID 687016; in the data active = inhibition above about 21%;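 also: UHRF1 SRA domain binding a hemimethylated CpG hairpin DNA probe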
Target sequence (Q96T88 whole entry, looked up, the tested form may be a part): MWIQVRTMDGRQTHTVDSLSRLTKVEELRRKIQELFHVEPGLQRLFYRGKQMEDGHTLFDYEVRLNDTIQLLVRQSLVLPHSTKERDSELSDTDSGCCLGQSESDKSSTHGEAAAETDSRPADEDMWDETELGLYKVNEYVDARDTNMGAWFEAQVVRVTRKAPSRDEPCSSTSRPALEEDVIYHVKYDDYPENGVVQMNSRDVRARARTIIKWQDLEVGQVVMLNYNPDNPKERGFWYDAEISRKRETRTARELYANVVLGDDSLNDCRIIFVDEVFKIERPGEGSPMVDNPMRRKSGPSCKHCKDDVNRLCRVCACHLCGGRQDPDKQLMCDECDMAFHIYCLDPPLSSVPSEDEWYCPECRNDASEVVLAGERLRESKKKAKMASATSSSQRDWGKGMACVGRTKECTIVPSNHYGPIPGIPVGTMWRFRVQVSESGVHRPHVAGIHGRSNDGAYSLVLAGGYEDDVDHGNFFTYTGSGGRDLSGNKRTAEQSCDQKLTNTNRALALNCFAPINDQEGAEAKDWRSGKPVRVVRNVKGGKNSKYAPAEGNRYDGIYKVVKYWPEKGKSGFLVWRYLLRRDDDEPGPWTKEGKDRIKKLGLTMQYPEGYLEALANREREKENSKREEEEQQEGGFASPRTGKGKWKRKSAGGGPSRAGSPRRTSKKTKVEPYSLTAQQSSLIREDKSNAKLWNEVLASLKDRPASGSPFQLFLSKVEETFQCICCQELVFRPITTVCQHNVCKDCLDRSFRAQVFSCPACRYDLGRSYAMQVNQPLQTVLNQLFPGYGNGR
Each line names hits and unclear results; the compound was inactive in the other large screens. A selection: hits, their analogues and other compounds. The true share with any hit is near 1.4%.

NS(=O)(=O)c1ccc(O)c(NC(=O)c2ccc([N+](=O)[O-])o2)c1	UHRF1 binding 42
CCOCc1nnc(NC(C)=O)s1	none (no result: CASP6 VEID inh)
O=C(O)C/C(=C\c1cc(Cl)c2c(c1)OCO2)c1nc2ccccc2s1	CASP6 VEID inh 60
COC(=O)c1ccc2nc(-c3ccc(C)cc3)c(Cc3ccc(C)cc3)n2c1	UHRF1 binding 21
CN1CCN(C(=O)Cn2ncc3c([nH]c4ccccc43)c2=O)CC1	UHRF1 binding 23
CC1c2cccn2CCN1S(=O)(=O)c1ccc(F)cc1 (configuration not stated)	UHRF1 binding 30
CCc1ccc(NC(=O)C(=O)NCC(O)c2ccccc2)cc1 (configuration not stated)	UHRF1 binding 52
Cc1cnc(C(=O)N2CCc3c([nH]c4ccccc34)C2c2ccc(F)cc2)cn1 (configuration not stated)	UHRF1 binding 21
CCC1(C)Cc2c(C#N)c(N)n(-c3ccccc3)c(=S)c2CO1 (configuration not stated)	CASP6 VEID inh 35.6
Cc1c(Cl)cccc1NC(=O)CSc1sc2c(O)cc(=O)[nH]c2c1C#N	none
Cc1noc(C)c1S(=O)(=O)Nc1ccc2c(c1)C(=O)N([C@@H](C)CO)C[C@H](C)[C@H](CN(C)C(=O)c1ccncc1)OCCCC[C@@H](C)O2	none (no result: MBD2 inh, LEDGF integ inh, UHRF1 binding)
COc1cccc(C(=O)Nc2ccc3c(c2)OC[C@@H](C)N(C(=O)C2CCCC2)C[C@@H](C)[C@H](OC)CN(C)C3=O)c1	none (no result: MBD2 inh, LEDGF integ inh, UHRF1 binding)
O=C(NCC[C@H]1CC[C@H](NS(=O)(=O)c2ccc(F)cc2)[C@H](CO)O1)Nc1ccc(Cl)cc1	none (no result: MBD2 inh, LEDGF integ inh, UHRF1 binding)
C=CCN1C(=O)/C(=C\c2ccc(Cl)cc2)N=C1SCC(=O)NCCC	none (no result: CASP6 VEID inh)
O=C(c1ccco1)[C@@H]1[C@@H]2C(=O)N(c3ccccc3)C(=O)[C@@H]2C2c3ccccc3C=CN21 (some centres not stated)	none (no result: CASP6 VEID inh)
COc1cccc(CNC(=O)CCn2ccc3cc(S(=O)(=O)N4CCCC4)ccc32)c1	CASP6 VEID inh 70
Cc1ccccc1C1=C/C(=C(\SS/C(C(=O)c2ccc(OCC(=O)O)c(Cl)c2Cl)=C2\C=C(c3ccccc3C)SS2)C(=O)c2ccc(OCC(=O)O)c(Cl)c2Cl)SS1	CASP6 VEID inh 46.0
C/C=C/c1cccc(-c2nc(C(=O)NCc3ccccc3)cc3c2[C@H](CCO)N([S@@](=O)C(C)(C)C)C3)c1	none (no result: MBD2 inh, LEDGF integ inh, UHRF1 binding)
COc1ccc(S(=O)(=O)Nc2cccc3c2O[C@@H](CN(C)C(=O)Nc2ccccc2)[C@H](C)CN([C@@H](C)CO)C3=O)cc1	none (no result: MBD2 inh, LEDGF integ inh, UHRF1 binding)
O=C(COC(=O)c1ccc(Br)o1)Nc1ncc([N+](=O)[O-])s1	CASP6 VEID inh 48
NC(=O)/C(=C/c1ccco1)C(N)=S	CASP6 VEID inh 35.2
O=C(C[C@H]1C=C[C@H](NS(=O)(=O)c2ccc(F)cc2)[C@H](CO)O1)NC1CCCCC1	none (no result: MBD2 inh, LEDGF integ inh, UHRF1 binding)
Cc1ccccc1S(=O)(=O)N[C@H]1CC[C@@H](CCn2cc(-c3ccccc3)nn2)O[C@@H]1CO	none (no result: MBD2 inh, LEDGF integ inh, UHRF1 binding)
COc1ccc(S(=O)(=O)N2CCOCC2)cc1C(=O)NCC(c1ccccc1)c1ccccc1	CASP6 VEID inh 50
Cc1ccc2nc(N3C(=O)C(O)=C(C(=O)c4ccc(C)o4)C3c3ccco3)sc2c1 (configuration not stated)	CASP6 VEID inh 48
C[C@@H]1CN([C@H](C)CO)C(=O)c2cccc(NC(=O)c3nc4ccccc4s3)c2O[C@@H]1CN(C)S(=O)(=O)c1cn(C)cn1	none (no result: MBD2 inh, LEDGF integ inh, UHRF1 binding)
CCOc1ccc(NS(=O)(=O)c2ccc(N)cc2)cc1	none (no result: CASP6 VEID inh)
O=C(CSc1nc2ccccc2c(=O)n1-c1ccccc1)N1CCc2ccccc2C1	UHRF1 binding 28 (no result: CASP6 VEID inh)
COc1ccc(NC(=O)c2cccc(S(=O)(=O)N3CCN(c4ccccc4)CC3)c2)c(OC)c1	UHRF1 binding 22
COc1cc(C(=O)N2CCN(C(=O)CC(C)C)CC2)cc(OC)c1OC	UHRF1 binding 31
CO[C@H]1CN(C)C(=O)c2ccc(NC(=O)Nc3cc(F)ccc3F)cc2OC[C@H](C)NC[C@@H]1C	none (no result: MBD2 inh, LEDGF integ inh, UHRF1 binding)
Cc1cccc(CSC2=NCCN2C(=O)c2ccc(Br)o2)c1	UHRF1 binding 46
CCNC(=O)C[C@@H]1CC[C@H]2[C@@H](COc3ccc(NC(=O)Nc4ccccc4Cl)cc3C(=O)N2C)O1	none (no result: MBD2 inh, LEDGF integ inh, UHRF1 binding)
Cc1ccc(CNC(=O)c2ccc(N3CCC4(CC3)CC(c3ccccc3)=NO4)c([N+](=O)[O-])c2)cc1	UHRF1 binding 21.9
Cc1ccc(S(=O)(=O)N[C@@H]2CC[C@@H](CCNC(=O)c3ccccc3F)O[C@@H]2CO)cc1	none (no result: MBD2 inh, LEDGF integ inh, UHRF1 binding)
COc1ccc(-c2csc(NC(=O)CSCc3c(C)noc3C)n2)cc1OC	CASP6 VEID inh 60
CC(=O)NC1=C(NC2CCS(=O)(=O)C2)C(=O)c2ccccc2C1=O (configuration not stated)	none (no result: CASP6 VEID inh)
Cc1ccc(S(=O)(=O)N(C)CC(=O)NNC(=O)CCNS(=O)(=O)c2cccc(C)c2)cc1	UHRF1 binding 34
C[C@H]1CCCCO[C@@H](CN(C)Cc2ccc3c(c2)OCO3)[C@@H](C)CN([C@@H](C)CO)C(=O)c2cc(NC(=O)C3CCCCC3)ccc2O1	none (no result: MBD2 inh, LEDGF integ inh, UHRF1 binding)
Cc1cccc(C(=O)Nc2cccc3cccnc23)c1	none
CN1[C@@H]2c3ccc(-c4ccc(F)cc4)c(=O)n3C[C@@H]2[C@@H](CO)[C@@H]1C(=O)NCc1ccccn1	none (no result: MBD2 inh, LEDGF integ inh, UHRF1 binding)
CC1CCN(CCc2nc3cc(NC(=O)COc4ccccc4)ccc3n2C)CC1	UHRF1 binding 25.7
O=C(O)/C=C/C(=O)Nc1ccc(C(=O)c2ccccc2)cc1	none
CCCCOc1ccc(N=Cc2ccc[nH]2)cc1	none
O=C(CSc1ccccn1)Nc1nc2ccccc2s1	none (no result: CASP6 VEID inh)
CC(C)CNC(=O)C1Nc2ccccc2C2C=CCC12 (configuration not stated)	none
O=c1[nH]c2ccccc2cc1CN(Cc1ccco1)S(=O)(=O)c1ccc(F)cc1	UHRF1 binding 23
S=C(Nc1ccc2nc(-c3ccccn3)c(-c3ccccn3)nc2c1)N1CCOCC1	LEDGF integ inh 26
O=C(C[C@H]1CC[C@@H]2[C@H](COC[C@@H](O)CN2Cc2ccc(Cl)cc2)O1)NCc1ccccc1Cl	none (no result: MBD2 inh, LEDGF integ inh, UHRF1 binding)
CCC(=O)Nc1ccc2c(c1)nc(CCN1CCC(C)CC1)n2C	none
COc1cc(O)c(CC=C(C)C)c(O)c1C(=O)CCc1ccc(O)cc1	UHRF1 binding 22.6
CN1C[C@H]2[C@@H](c3ccccc31)[C@H](CO)N2Cc1ccccc1F	none (no result: MBD2 inh, LEDGF integ inh, UHRF1 binding)
Oc1ccc2c(c1)C1CCCC1(N1CCOCC1)O2 (configuration not stated)	LEDGF integ inh 31.1 (no result: CASP6 VEID inh)
O=C(O)/C=C/C(=O)Nc1ccc(O)cc1	LEDGF integ inh 14
CCCn1c(SCC(=O)c2cc(C)n(C3CC3)c2C)n[nH]c1=O	UHRF1 binding 26
CC(=O)N=C1SC2CS(=O)(=O)CC2N1c1c(Cl)cccc1Cl (configuration not stated)	UHRF1 binding 24 (no result: CASP6 VEID inh)
O=Cc1ccc(Oc2nc(Cl)ncc2F)cc1	CASP6 VEID inh 42
CO[C@@H]1CN(C)C(=O)c2ccc(NC(=O)C3CC3)cc2OC[C@@H](C)N(C(=O)Cc2ccccn2)C[C@H]1C	CASP6 VEID inh 39 (no result: MBD2 inh, LEDGF integ inh, UHRF1 binding)
C[C@H]1CN([C@@H](C)CO)C(=O)c2cc(NC(=O)C3CCCCC3)ccc2O[C@@H]1CN(C)S(=O)(=O)c1ccc(F)cc1	none (no result: MBD2 inh, LEDGF integ inh, UHRF1 binding)
C[C@@H]1CN([C@@H](C)CO)C(=O)c2c(c3ccccc3n2C)-c2ccccc2CO[C@H]1CN(C)S(=O)(=O)c1ccsc1	none (no result: MBD2 inh, LEDGF integ inh, UHRF1 binding)
C[C@H](CO)N1C[C@H](C)[C@@H](CN(C)C(=O)c2ccncc2)Oc2cc(C#CC3(O)CCCC3)ccc2S1(=O)=O	none (no result: MBD2 inh, LEDGF integ inh, UHRF1 binding)
